NS1 function inh: influenza NS1 inhibition; 0.4% of 270,000 active; Potency, µM (titrated, usually from 46.1 µM), inactives show top-dose activity, positive = more growth; calls by dose curve; note: potency is the fitted concentration of half-maximal effect; actives are rising curves; nearly all actives have a fitted effect of over 50% in size
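OD600 was taken as the measure of yeast growth restored by compound in an NS1-expressing S. cerevisiae strain. Cells had been washed out of glucose medium and diluted 1:100 into galactose -URA medium, pH 6.0.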
CHX counter: affects cycloheximide protein synthesis inhibition readout, counter-screen; cell reporter, cycloheximide protein synthesis inhibition counterscreen; 12% of 300,000 active; max response, %; in the data active = max response mostly above about 13%, no sharp cut-off; inactive = mostly below about 14%; note: read at 38.3 µM for the half of the compounds with a filed dose; 0% is about no effect
LmPK inh: blocks Leishmania mexicana pyruvate kinase activity; purified LmPK, Kinase-Glo ATP luminescence, 1 h; Potency, µM (top dose mostly 57.5 µM), for inactives: at the top dose activity change, negative = inhibition, actives largely listed as inhibitors; 0.37% of 290,000 active; AID 1721; note: potency is the fitted concentration of half-maximal effect; % is set by controls: 0 for no effect and ±100 for the full control effect
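Screened at intermediate enzyme activity to detect both inhibitors and activators: LmPK at 0.1 nM, with a 0.5 nM enzyme column as activation reference. PEP 0.5 mM, ADP 0.1 mM; ATP detected by luminescence after 1 h.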
Shiga toxin inh: inhibitors of Shiga toxin in Vero cells | Vero cells, Shiga toxin protein synthesis inhibition reporter | inhibition, % at 38.7 µM | 9.2% of 290,000 active | AID 2315; in the data active = inhibition mostly above about 28%, no sharp cut-off; inactive = mostly below about 43%; note: 0% is about no effect
Giardia FBPA inh: inhibitors of Giardia lamblia fructose-1,6-bisphosphate aldolase | 0.71% of 290,000 active | purified Giardia FBPA | Potency, µM (highest dose often 59.6 µM), for inactives: at the top dose activity, negative = inhibition, hits mostly inhibitors | AID 2451; note: potency is the fitted concentration of half-maximal effect; % is set by controls: 0 for no effect and ±100 for the full control effect; nearly all actives have a fitted effect of over 55% in size
Target sequence (A8B2U2 whole entry, looked up): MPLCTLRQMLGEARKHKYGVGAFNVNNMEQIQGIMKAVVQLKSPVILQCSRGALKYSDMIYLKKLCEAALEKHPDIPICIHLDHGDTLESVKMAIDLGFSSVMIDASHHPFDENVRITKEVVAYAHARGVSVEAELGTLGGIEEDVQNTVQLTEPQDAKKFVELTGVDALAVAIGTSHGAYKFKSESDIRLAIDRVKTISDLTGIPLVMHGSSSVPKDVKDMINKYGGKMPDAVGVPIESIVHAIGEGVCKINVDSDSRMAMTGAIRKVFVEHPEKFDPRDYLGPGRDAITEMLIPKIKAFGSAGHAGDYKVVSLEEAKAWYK
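Giardia FBPA (40 nM reagent) was preincubated 10 min at RT with compound (up to 57.5 uM final), then substrate plus GAPDH/TPI/NAD/arsenate coupling system with diaphorase/resazurin was added; resorufin fluorescence (525/598 nm) was read after 20 min.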
The depositor's hits bear a star; [ ] = another dose, or the depositor's remark. In the library only some 14% were active in any assay of this set; here they are far more common. Unless noted, calls come from the whole dose curve; as a rule, active = well fitted curve in the direction sought with a large enough effect; inconclusive = small, poorly fitted or top-dose-only effect, or another doubt; inactive = no such curve, though single readings can be large; an effect the other way counts as inactive or inconclusive.

Screening Nc1ccc(C(=O)N/N=C/c2cn(Cc3ccccc3)c3ccccc23)cc1 returned NS1 function inh 1%, CHX counter 17*, LmPK inh 7%, Shiga toxin inh 16 and Giardia FBPA inh 1%.
Screening CC(C)CNC(=O)C(=O)N/N=C/c1cccs1 returned NS1 function inh -7%, CHX counter 28*, LmPK inh -5%, Shiga toxin inh 46 and Giardia FBPA inh 8%.
CN(C)S(=O)(=O)c1ccc(NC(=O)CN2C(=O)NC3(CCCC3)C2=O)cc1 was read as NS1 function inh 1%, CHX counter -8, LmPK inh -2%, Shiga toxin inh -6 and Giardia FBPA inh -3%.
`Cc1ccc(OCc2ccc(C(=O)N3CCOCC3)cc2)cc1C` gave NS1 function inh -33%, CHX counter 31*, LmPK inh inconclusive, Shiga toxin inh 54* and Giardia FBPA inh -4%.
For COc1ccc(C)cc1N(C(=O)COc1ccccc1)c1nc2ccccc2s1 the results were NS1 function inh -5%, CHX counter 2, LmPK inh 1%, Shiga toxin inh 15 and Giardia FBPA inh 0%.
Cc1ccc2nc(N(CCCN(C)C)C(=O)c3ccc4ncsc4c3)sc2c1 was read as NS1 function inh -10%, CHX counter 41*, LmPK inh 2%, Shiga toxin inh 89* and Giardia FBPA inh -21%.
Screening COc1ccc(C(=O)NCCc2c[nH]c3ccccc23)cc1[N+](=O)[O-] returned NS1 function inh -3%, CHX counter 7.4*, LmPK inh -5%, Shiga toxin inh 3 and Giardia FBPA inh 1%.
Screening Cc1ccc(-c2n[nH]c(=S)n2/N=C/c2cccn2C)cc1 returned NS1 function inh 1%, CHX counter 1, LmPK inh 7.9µM* and Shiga toxin inh -5.
For COc1cccc(Nc2ncc3nc(-c4ccccc4)c(=O)n(C[C@H]4CCCO4)c3n2)c1 the results were Giardia FBPA inh -5%.
`COc1ccccc1CNc1ncccc1[N+](=O)[O-]` gave NS1 function inh -4%, CHX counter 1, LmPK inh -1%, Shiga toxin inh -3 and Giardia FBPA inh 4%.
`CCOC(=O)COc1ccc(Oc2nc(C)cc(OC)n2)nn1` gave NS1 function inh 23%, CHX counter 1, LmPK inh 2%, Shiga toxin inh -8 and Giardia FBPA inh 4%.
For O=C(COc1cccnc1[N+](=O)[O-])NCCc1ccccc1 the results were NS1 function inh 0%, CHX counter 14*, LmPK inh 6%, Shiga toxin inh 16 and Giardia FBPA inh 1%.
Screening CSCCC(NC(=O)C1CCC(C)CC1)C(=O)Nc1ccc(NC(C)=O)cc1 (configuration not stated) returned NS1 function inh 3%, CHX counter -3, LmPK inh -4%, Shiga toxin inh -9 and Giardia FBPA inh 4%.
`CC1=CC(C)(C)Nc2ccc(OC(=O)c3cccnc3)cc21` gave NS1 function inh -8%, CHX counter 27*, LmPK inh 5%, Shiga toxin inh 94* and Giardia FBPA inh -13%.
`O=C(CN1CCN(Cc2ccc3c(c2)OCO3)CC1)Nc1ccc2c(c1)OCO2` gave NS1 function inh 1%, CHX counter -2, LmPK inh -2%, Shiga toxin inh -23 and Giardia FBPA inh 3%.
Screening CC(=O)c1ccc(NC(=O)CCCC(=O)c2ccccc2)cc1 returned NS1 function inh -1%, CHX counter -4, LmPK inh 4%, Shiga toxin inh -16 and Giardia FBPA inh -7%.
C=CCNc1nc(-c2sc(NC(=O)CC)nc2C)cs1 was read as NS1 function inh -36%, CHX counter 36*, LmPK inh 0%, Shiga toxin inh 96* and Giardia FBPA inh inconclusive.
Screening c1ccc(CCc2nc(-c3cccnc3)no2)cc1 returned NS1 function inh -21%, CHX counter 22*, LmPK inh -14%, Shiga toxin inh 53* and Giardia FBPA inh 0%.
O=C(O)c1cccc(CSc2ncn[nH]2)c1 was read as NS1 function inh 3%, CHX counter 7.6*, LmPK inh -4%, Shiga toxin inh 24 and Giardia FBPA inh 0%.
`Cc1ccc(NC(=O)CCNS(=O)(=O)c2ccc3c(c2)CCC(=O)N3)cc1C` gave NS1 function inh 5%, CHX counter -5, LmPK inh -9% and Shiga toxin inh 3.
For CC1CCCN(C2=C(NS(=O)(=O)c3ccc(Cl)cc3)C(=O)c3ccccc3C2=O)C1 (configuration not stated) the results were NS1 function inh 6%, CHX counter 22*, LmPK inh -13%, Shiga toxin inh 40* and Giardia FBPA inh inconclusive.
Screening CC(=O)c1nc2ccccc2n1S(=O)(=O)c1ccc(C)cc1 returned NS1 function inh 4%, CHX counter 23*, LmPK inh 8%, Shiga toxin inh 3 and Giardia FBPA inh 2%.
Cn1c(=O)c(C(=O)COC(=O)c2cc(-c3ccco3)nc3ccccc23)c(N)n(Cc2ccccc2)c1=O was read as NS1 function inh 8.9µM*, CHX counter -1, LmPK inh 6%, Shiga toxin inh 29 and Giardia FBPA inh -23%.
`CC(C)c1ccc(NC(=O)C(=O)C2C(=O)Nc3ccccc32)cc1` (configuration not stated) gave NS1 function inh 5%, CHX counter 9, LmPK inh -3%, Shiga toxin inh -5 and Giardia FBPA inh 26%.
Cc1cc(C(F)(F)F)n2nc(-c3sccc3-n3cccc3)cc2n1 was read as NS1 function inh 11%, CHX counter -2, LmPK inh -6%, Shiga toxin inh -14 and Giardia FBPA inh 5%.
CCCCNc1ncnc2c1cnn2Cc1ccc(Cl)cc1 was read as NS1 function inh -34%, CHX counter 2, LmPK inh 4%, Shiga toxin inh -10 and Giardia FBPA inh 1%.
COc1ccc(S(=O)(=O)Nc2ccc(F)cc2F)cc1C(=O)N1CCOCC1 was read as NS1 function inh -1%, CHX counter -1, LmPK inh -5%, Shiga toxin inh 18 and Giardia FBPA inh -5%.
COCCn1c(=O)c(-c2ccc(F)cc2)nc2cnc(Oc3cccc(Cl)c3)nc21 was read as Giardia FBPA inh -1%.
Screening Cn1c(CNC(=O)CNC(=O)c2ccc(F)cc2)cc(=O)n(C)c1=O returned NS1 function inh -1%, CHX counter 13, LmPK inh 1% and Shiga toxin inh -5.
`CC(C)=CC(=O)Nc1ccccc1C(N)=O` gave NS1 function inh -4%, CHX counter 2, LmPK inh -11%, Shiga toxin inh -8 and Giardia FBPA inh 3%.
`O=C(Nc1cccnc1)c1ccc(COCC(F)(F)F)cc1` gave NS1 function inh inconclusive, CHX counter 12*, LmPK inh 3%, Shiga toxin inh 38* and Giardia FBPA inh -1%.
For CCN(CC)CCN(C(=O)c1ccc2ccccc2c1)c1nc2ccc(F)cc2s1 the results were NS1 function inh -52%, CHX counter 9, LmPK inh 1%, Shiga toxin inh 51* and Giardia FBPA inh -21%.
For O=C(CNC(=S)NC(=O)c1ccc(F)cc1)c1ccccc1 the results were NS1 function inh -2%, CHX counter 6, LmPK inh 0%, Shiga toxin inh 10 and Giardia FBPA inh 0%.

Screens (PubChem BioAssay)
